In PubChem BioAssay (EPA / NIEHS):
Inconclusive results are not listed. The source made the active and inactive calls. Rule for the calls: active = hit-call score of the fitted dose curve at least 0.9, where 1 is the maximum; inconclusive = response in the unintended direction; inactive = score below 0.9.

Test: ACEA_AR_agonist_AUC_viability: ACEA Biosciences xCELLigence Real-Time Cell Analysis on Androgen Receptor Agonism for Viability (AID 2283775);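 for AC50: viability read 80 hours after compound addition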
Protocol: ACEA_AR_agonist is a cell-based, single-readout assay that uses 22Rv1, a human prostate cancer cell line, with measurements taken at 80 hours after chemical dosing in a 384-well plate, although TO5 and TO6 (mc0.srcf) used a 96-well plate. Differences in plate size can be ignored given data normalization.ACEA_AR_80hr is one of two assay component(s) measured or calculated from the ACEA_AR assay. It is designed to make measurements of real-time cell-growth kinetics, a form of growth reporter, as detected with electrical impedance signals by Real-Time Cell Electrode Sensor (RT-CES) technology.Data from the assay component ACEA_AR_AUC_viability was analyzed in the positive analysis fitting direction relative to DMSO as the negative control and baseline of activity. Using a type of growth reporter, loss-of-signal activity can be used to understand changes in the viability. Furthermore, this assay endpoint can be referred to as a secondary readout, because this assay has produced multiple assay endpoints where this one serves a viability function. To generalize the intended target to other relatable targets, this assay endpoint is annotated to the cell cycle intended target family, where the subfamily is cytotoxicity.
The xCELLigence system Multi-E-Plate stations were used to measure the time-dependent response to chemicals. Each compound was tested in an eight-point, 1:4 serial dilution series starting at a maximum final concentration of 100 uM. A maximum starting concentration of 0.5% DMSO was present in the 100 uM chemical samples and was diluted along with the test article dilution series. The screen was performed in biological duplicate using two separate, 96-well, E-Plates 96 for each dilution series (n = 2). Positive controls (MG132 and testosterone) and a negative control (assay media) were tested in quadruplicate on each testing plate. Then, 0.5% and 0.125% DMSO were tested in duplicates in each plate to serve as solvent controls for the 2 highest concentrations of testing compounds: 100 uM and 25 uM. Reference compounds were tested with 8 concentrations with 1:5 serial dilutions. All screening was carried out by ACEA Biosciences, Inc. (San Diego, CA). 22Rv1 cells purchased from ATCC were maintained in media supplemented with 10% fetal bovine serum (FBS). Before screening, 22Rv1 cells were preconditioned in assay medium. Cells were then detached and seeded in E-Plates 96 in assay medium. After overnight monitoring of growth once every hour, compounds were added to […] cells and remained in the medium until the end of the experiment. Cellular responses were then recorded once every 5 min for the first 5 h, and once every hour for an additional 100 h.

SMILES	outcome	AC50
O=c1[nH]c2ccc(S(=O)CCN3CCC(Cc4ccc(F)cc4)CC3)cc2o1 (stereo not given)	inactive	–
COC(=O)CC(=O)OC	inactive	–
O=C1OC(=O)C2C3C=CC(C3)C12 (stereo not given)	inactive	–
CC(C)=CCCC(C)=CC=O	inactive	–
CCn1nc(Cc2ccccc2)cc1C1CCN(C[C@H]2C[C@H](N(C)[C@@H](C(=O)O)C(C)C)C[C@@H]2c2cccc(F)c2)CC1	–	36 µM (active)
CC[C@H]1OC(=O)[C@H](C)[C@@H](O[C@H]2C[C@@](C)(OC)[C@@H](O)[C@H](C)O2)[C@H](C)[C@@H](O[C@@H]2O[C@H](C)C[C@H](N(C)C)[C@H]2O)[C@](C)(O)C[C@@H](C)C(=O)[C@H](C)[C@@H](O)[C@]1(C)O	inactive	–
CC(C)CCCCCCCOC(=O)CCCCC(=O)OCCCCCCCC(C)C	inactive	–
O=C1CCC(N2C(=O)c3ccccc3C2=O)C(=O)N1 (stereo not given)	inactive	–
Cc1ccc(O)cc1	inactive	–
CC[C@H]1CC[C@H](NCc2cc3c(cc2OC)[C@H]2C[C@H]2C(=O)N3C)[C@H](c2ccccc2)N1	–	17.5 µM (active)
CCOCCOCCOCCO	inactive	–
Cc1ccc(C)c(O)c1	inactive	–
CC(C)(O)c1coc(S(=O)(=O)NC(=O)Nc2c3c(cc4c2CCC4)CCC3)c1	inactive	–
Cc1ccc(S(=O)(=O)O)cc1C	inactive	–
CCCCCCCCO	inactive	–
C1N2CN3CN1CN(C2)C3	inactive	–
C1=CCCC=CCCC=CCC1	inactive	–
Nc1ccc(Nc2ccccc2)cc1	–	93 µM (active)
O=C(OC[C@H]1O[C@@H](OC(=O)c2cc(O)c(O)c(OC(=O)c3cc(O)c(O)c(O)c3)c2)[C@H](OC(=O)c2cc(O)c(O)c(OC(=O)c3cc(O)c(O)c(O)c3)c2)[C@@H](OC(=O)c2cc(O)c(O)c(OC(=O)c3cc(O)c(O)c(O)c3)c2)[C@@H]1OC(=O)c1cc(O)c(O)c(OC(=O)c2cc(O)c(O)c(O)c2)c1)c1cc(O)c(O)c(OC(=O)c2cc(O)c(O)c(O)c2)c1	–	26.3 µM (active)
Cc1ccc(N)cc1O	–	89.7 µM (active)

SMILES	outcome	AC50
CCCCCCc1ccc(O)cc1O	–	16.1 µM (active)
CC(C)CC(C)(O)C#CC(C)(O)CC(C)C (stereo not given)	inactive	–
CN(C)c1ccc(Cc2ccc(N(C)C)cc2)cc1	–	56.8 µM (active)
CCC(C)(C)C(=O)O[C@H]1C[C@@H](C)C=C2C=C[C@H](C)[C@H](CC[C@@H]3C[C@@H](O)CC(=O)O3)[C@H]21	–	29.9 µM (active)
CCN(C(=O)c1cc(C)cc(OC[C@H](C)Nc2ccncc2)c1)C(C)C	–	33.8 µM (active)
CC(C)=CCC/C(C)=C/CO	–	33 µM (active)
CCCN(C1CCN(C(=O)C2CCNCC2)CC1)[C@@H]1CCc2ccc(OC)cc2C1	–	75 µM (active)
O=C(O)c1cccc(N(Cc2cccnc2)c2ccc(OC(F)F)c(OC(F)F)c2)c1	–	88.2 µM (active)
O=C1CCCCCN1	inactive	–
CC(=O)c1ccc2c(c1)[C@H](NC(=O)c1ccc(F)cc1)[C@@H](O)C(C)(C)O2	inactive	–
C=CC(=C)CCC=C(C)C	inactive	–
COc1ccc(-n2nc(C(F)F)cc2-c2ccc(S(C)=O)cc2)cc1 (stereo not given)	inactive	–
O=C(O)CCN(C1(C(=O)NO)CCCC1)S(=O)(=O)c1ccc(Oc2ccc(F)cc2)cc1	inactive	–
CCOCCO	inactive	–
CCCCCCCCCCCCCCCO	–	78.9 µM (active)
CCOC(=O)COc1ccc2c(c1)CC(NCC(O)c1cccc(Cl)c1)CC2 (stereo not given)	–	63.6 µM (active)
CNCc1ccc(NC(=O)c2c[nH]c3c2C(=O)CCC3)cc1	–	50 µM (active)
COc1cccc(-c2ccc(/C=C\CN3CCCCCC3)cc2Cl)c1	–	62.7 µM (active)
Cn1c(=O)c2c(ncn2C)n(C)c1=O	inactive	–
COC(=O)c1c(Cl)c(Cl)c(C(=O)OC)c(Cl)c1Cl	inactive	–
